Holding throughout (test): protein-binding microarray (PBM); PBM: ~300 nM protein, 6 mM HEPES pH 7.8, 80 mM KCl, 0.5 mM EDTA, 0.5 mM EGTA, 6% glycerol, 35 ng/ul poly-dIdC, 1% milk, 1 h, room temperature; Ap Aiptasia and Nv Nematostella (sea anemones) / Co Capsaspora / Aq Amphimedon (sponge) / Dm Drosophila / Hu human; RHD is the Rel homology domain; high values mean tight binding
Holding throughout (conditions): dsDNA, one strand shown

One assay deals with T1, GST-Ap-NF-kB RHD (Exaiptasia pallida (Aiptasia), UniProt A0A913YAJ5 2-422).
T1 sequence: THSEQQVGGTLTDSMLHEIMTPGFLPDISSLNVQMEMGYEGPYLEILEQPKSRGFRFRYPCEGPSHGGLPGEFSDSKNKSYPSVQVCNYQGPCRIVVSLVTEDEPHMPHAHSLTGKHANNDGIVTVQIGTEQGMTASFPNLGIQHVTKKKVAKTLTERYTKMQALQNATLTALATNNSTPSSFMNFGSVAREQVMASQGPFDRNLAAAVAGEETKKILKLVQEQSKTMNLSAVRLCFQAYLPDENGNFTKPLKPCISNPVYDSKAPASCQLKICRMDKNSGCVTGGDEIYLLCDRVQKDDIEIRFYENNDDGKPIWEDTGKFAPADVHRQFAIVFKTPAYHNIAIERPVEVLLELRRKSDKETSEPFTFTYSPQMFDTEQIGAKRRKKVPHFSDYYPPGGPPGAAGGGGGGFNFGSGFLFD

Assay [1] concerns the target T2, GST-Nv-NF-kB (Cys allele) (Nematostella vectensis, UniProt E5G601 2-411).
T2 sequence: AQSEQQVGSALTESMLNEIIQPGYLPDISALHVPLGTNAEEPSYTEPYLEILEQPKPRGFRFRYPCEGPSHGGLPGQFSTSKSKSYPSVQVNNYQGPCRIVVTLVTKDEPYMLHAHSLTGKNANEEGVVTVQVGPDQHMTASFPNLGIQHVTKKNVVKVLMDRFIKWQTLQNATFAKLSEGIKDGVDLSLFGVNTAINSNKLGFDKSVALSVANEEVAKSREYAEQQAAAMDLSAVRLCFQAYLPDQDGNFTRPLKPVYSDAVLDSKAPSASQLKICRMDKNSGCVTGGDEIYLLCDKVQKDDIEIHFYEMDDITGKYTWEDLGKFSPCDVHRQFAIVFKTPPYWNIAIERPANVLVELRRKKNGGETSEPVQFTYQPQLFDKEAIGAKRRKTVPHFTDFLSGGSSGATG

Another assay has as its target T3, GST-Co-NF-kB (Capsaspora owczarzaki, UniProt F1ARL5 200-546).
T3 sequence: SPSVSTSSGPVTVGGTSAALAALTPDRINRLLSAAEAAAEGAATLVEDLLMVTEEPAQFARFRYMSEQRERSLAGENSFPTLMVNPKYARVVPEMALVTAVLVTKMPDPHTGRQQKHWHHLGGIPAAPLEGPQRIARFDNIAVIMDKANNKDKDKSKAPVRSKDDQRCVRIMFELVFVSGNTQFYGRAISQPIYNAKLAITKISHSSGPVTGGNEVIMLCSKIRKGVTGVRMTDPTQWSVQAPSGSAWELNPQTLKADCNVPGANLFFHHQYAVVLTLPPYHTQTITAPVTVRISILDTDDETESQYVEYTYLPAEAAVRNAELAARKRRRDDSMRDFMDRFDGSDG

A further assay addresses T4, GST-Aq-NF-kB (Amphimedon queenslandica, UniProt A9Y5G7 2-389).
T4 sequence: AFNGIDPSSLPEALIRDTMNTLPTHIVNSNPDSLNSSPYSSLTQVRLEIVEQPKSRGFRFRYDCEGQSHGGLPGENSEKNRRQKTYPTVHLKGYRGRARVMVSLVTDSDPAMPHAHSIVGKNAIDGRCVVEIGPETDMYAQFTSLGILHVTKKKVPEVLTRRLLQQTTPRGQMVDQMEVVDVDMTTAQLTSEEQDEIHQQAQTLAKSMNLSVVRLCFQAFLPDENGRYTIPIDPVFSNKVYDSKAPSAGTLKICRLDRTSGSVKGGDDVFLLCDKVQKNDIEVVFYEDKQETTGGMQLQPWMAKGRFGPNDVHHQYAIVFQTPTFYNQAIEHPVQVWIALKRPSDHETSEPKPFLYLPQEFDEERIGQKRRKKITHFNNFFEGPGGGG

Another assay has as its target T5, GST-Dm-Relish (Drosophila melanogaster, UniProt Q94527 99-473).
T5 sequence: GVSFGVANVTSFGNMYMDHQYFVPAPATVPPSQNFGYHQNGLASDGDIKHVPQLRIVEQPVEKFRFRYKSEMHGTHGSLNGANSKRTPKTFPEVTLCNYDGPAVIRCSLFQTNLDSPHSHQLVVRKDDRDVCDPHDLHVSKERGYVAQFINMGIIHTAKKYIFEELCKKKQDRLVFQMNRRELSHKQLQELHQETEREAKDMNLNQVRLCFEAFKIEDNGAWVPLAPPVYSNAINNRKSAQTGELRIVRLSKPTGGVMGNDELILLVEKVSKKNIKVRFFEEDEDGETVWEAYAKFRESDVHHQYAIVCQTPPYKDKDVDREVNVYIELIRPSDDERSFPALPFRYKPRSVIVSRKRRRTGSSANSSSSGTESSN

In article PMC5700166 one finds binding signal data, which are given here for 32 sequences.

Regarding “CCGATTAACATCAGGTCGGGAAATGATGTTAATCGGGTCTTGATTCGCTTGACGCTGCTG”, the binding signal with GST-Ap-NF-kB RHD was found to be 1.76 z-score; in assay [1] it was 2.6 z-score; with GST-Co-NF-kB it was 3.1 z-score; with GST-Aq-NF-kB it was 1.83 z-score.
As to “CCGATTAACATCAGGGAAAGGGATGATGTTAATCGGGTCTTGATTCGCTTGACGCTGCTG”, the binding signal in the assay with GST-Ap-NF-kB RHD is 2.49 z-score; in assay [1], 3.29 z-score; in the assay with GST-Co-NF-kB it was 2.1 z-score; in the assay with GST-Aq-NF-kB it was 2.84 z-score.
The corresponding values for “CCGATTAACATCAGAGTTTCCCATGATGTTAATCGGGTCTTGATTCGCTTGACGCTGCTG” are 3.08 z-score, 3.42 z-score, 3.76 z-score and 3.07 z-score.
The corresponding values for “CCGATTAACATCAAGCGTTTCCCTGATGTTAATCGGGTCTTGATTCGCTTGACGCTGCTG” are 2.29 z-score, 3.6 z-score, 2.62 z-score and 2.82 z-score.
The corresponding values for “CCGATTAACATCAATTTACCCACTGATGTTAATCGGGTCTTGATTCGCTTGACGCTGCTG” are 1.67 z-score, 1.68 z-score, 2.34 z-score and 1.45 z-score.
Take “CCGATTAACATCAGGGAATTAGATGATGTTAATCGGGTCTTGATTCGCTTGACGCTGCTG”: the binding signal with GST-Ap-NF-kB RHD came out at 1.83 z-score; in assay [1], 3.48 z-score; in the assay with GST-Co-NF-kB, 2.41 z-score; with GST-Aq-NF-kB it was 3.43 z-score.
The corresponding values for “CCGATTAACATCAAACAGGGAAATGATGTTAATCGGGTCTTGATTCGCTTGACGCTGCTG” are 2.71 z-score, 4.69 z-score, 2.47 z-score and 3.23 z-score.
Regarding “CCGATTAACATCACATCTTTCCCTGATGTTAATCGGGTCTTGATTCGCTTGACGCTGCTG”, the binding signal is 2.24 z-score with GST-Ap-NF-kB RHD, 3.96 z-score in assay [1], 3.84 z-score in the assay with GST-Co-NF-kB and 4.25 z-score in the assay with GST-Aq-NF-kB.
The corresponding values for “CCGATTAACATCATCAGGGAAAATGATGTTAATCGGGTCTTGATTCGCTTGACGCTGCTG” are 2.12 z-score, 4.35 z-score, 2.95 z-score and 2.95 z-score.
The corresponding values for “CCGATTAACATCACGGTGGGAAATGATGTTAATCGGGTCTTGATTCGCTTGACGCTGCTG” are 2.05 z-score, 2.39 z-score, 2.77 z-score and 1.94 z-score.
The corresponding values for “CCGATTAACATCACCAGTTTCCCTGATGTTAATCGGGTCTTGATTCGCTTGACGCTGCTG” are 2.66 z-score, 3.06 z-score, 3.09 z-score and 2.6 z-score.
For the sequence “CCGATTAACATCAATCGGGAAATTGATGTTAATCGGGTCTTGATTCGCTTGACGCTGCTG”, the binding signal was found to be 1.3 z-score with GST-Ap-NF-kB RHD, 3.45 z-score in assay [1], 2.19 z-score in the assay with GST-Co-NF-kB and 2.1 z-score in the assay with GST-Aq-NF-kB.
Consider “CCGATTAACATCAGGAGTCTCCCTGATGTTAATCGGGTCTTGATTCGCTTGACGCTGCTG”, for which the binding signal came to 1.69 z-score in the assay with GST-Ap-NF-kB RHD, 2.44 z-score in assay [1], 2.17 z-score with GST-Co-NF-kB and 5.28 z-score with GST-Aq-NF-kB.
The corresponding values for “CCGATTAACATCAATTCCCGTACTGATGTTAATCGGGTCTTGATTCGCTTGACGCTGCTG” are 1.81 z-score, 2.92 z-score, 2.55 z-score and 2.81 z-score.
The corresponding values for “CCGATTAACATCAGGGACAAAAATGATGTTAATCGGGTCTTGATTCGCTTGACGCTGCTG” are 2 z-score, 3.15 z-score, 2.39 z-score and 2.39 z-score.
The corresponding values for “CCGATTAACATCATGGGGACGACTGATGTTAATCGGGTCTTGATTCGCTTGACGCTGCTG” are 3.56 z-score, 3.19 z-score, 2.39 z-score and 2.64 z-score.
“CCGATTAACATCAGACTGGGAAATGATGTTAATCGGGTCTTGATTCGCTTGACGCTGCTG”: the binding signal with GST-Ap-NF-kB RHD stood at 1.4 z-score; in assay [1], 1.92 z-score; with GST-Co-NF-kB, 3.05 z-score; in the assay with GST-Aq-NF-kB it was 1.18 z-score.
The corresponding values for “CCGATTAACATCACCTCTTTCCCTGATGTTAATCGGGTCTTGATTCGCTTGACGCTGCTG” are 2.58 z-score, 2.64 z-score, 3.61 z-score and 2.52 z-score.
As to “CCGATTAACATCATCTGGGAAAATGATGTTAATCGGGTCTTGATTCGCTTGACGCTGCTG”, the binding signal is 1.33 z-score in the assay with GST-Ap-NF-kB RHD, 2.91 z-score in assay [1], 3.73 z-score with GST-Co-NF-kB and 1.45 z-score with GST-Aq-NF-kB.
The corresponding values for “CCGATTAACATCATTTCCCTTGATGATGTTAATCGGGTCTTGATTCGCTTGACGCTGCTG” are 1.97 z-score, 4.19 z-score, 1.95 z-score and 3.49 z-score.
The corresponding values for “CCGATTAACATCAACTCGGGAAATGATGTTAATCGGGTCTTGATTCGCTTGACGCTGCTG” are 1.08 z-score, 2.75 z-score, 3.32 z-score and 1.73 z-score.
The corresponding values for “CCGATTAACATCAGGGAAAGGAATGATGTTAATCGGGTCTTGATTCGCTTGACGCTGCTG” are 1.83 z-score, 3.07 z-score, 1.48 z-score and 2.97 z-score.
On to “CCGATTAACATCAAGCCCCCCCCTGATGTTAATCGGGTCTTGATTCGCTTGACGCTGCTG”, for which the binding signal with GST-Ap-NF-kB RHD was 5.25 z-score; in assay [1] it was 4.21 z-score; with GST-Co-NF-kB it was 4.89 z-score; in the assay with GST-Aq-NF-kB, 4.71 z-score.
With “CCGATTAACATCAGGGAAAAGGATGATGTTAATCGGGTCTTGATTCGCTTGACGCTGCTG”, the binding signal with GST-Ap-NF-kB RHD stood at 1.79 z-score; in assay [1] it was 3.4 z-score; with GST-Co-NF-kB, 2.73 z-score; in the assay with GST-Aq-NF-kB it was 2.41 z-score.
Consider “CCGATTAACATCACATACTCCCCTGATGTTAATCGGGTCTTGATTCGCTTGACGCTGCTG”, for which the binding signal turned out to be 4.4 z-score with GST-Ap-NF-kB RHD; 3.45 z-score in assay [1]; 3.69 z-score in the assay with GST-Co-NF-kB; 1.57 z-score with GST-Dm-Relish; 3.42 z-score with GST-Aq-NF-kB.
The corresponding values for “CCGATTAACATCAGGAGTTACCCTGATGTTAATCGGGTCTTGATTCGCTTGACGCTGCTG” are 2.75 z-score, 3.81 z-score, 2.23 z-score, 5.11 z-score and 6.71 z-score.
The corresponding values for “CCGATTAACATCAAATTCCCAGCTGATGTTAATCGGGTCTTGATTCGCTTGACGCTGCTG” are 1.68 z-score, 3.6 z-score, 3.28 z-score, 3.73 z-score and 2.48 z-score.
In the case of “CCGATTAACATCACAGGGAATTCTGATGTTAATCGGGTCTTGATTCGCTTGACGCTGCTG”, the binding signal stood at 4.57 z-score with GST-Ap-NF-kB RHD; 5.56 z-score in assay [1]; 3.45 z-score with GST-Co-NF-kB; 3.71 z-score with GST-Dm-Relish; 4.62 z-score with GST-Aq-NF-kB.
The corresponding values for “CCGATTAACATCAGATATTTCCCTGATGTTAATCGGGTCTTGATTCGCTTGACGCTGCTG” are 3.25 z-score, 5.95 z-score, 5.03 z-score, 2.31 z-score and 6.38 z-score.
As to “CCGATTAACATCAATCGTCCCCCTGATGTTAATCGGGTCTTGATTCGCTTGACGCTGCTG”, the binding signal with GST-Ap-NF-kB RHD is 5.15 z-score; in assay [1] it was 4.15 z-score; with GST-Co-NF-kB it was 6.83 z-score; in the assay with GST-Dm-Relish, 2.93 z-score; in the assay with GST-Aq-NF-kB, 4.81 z-score.
As to “CCGATTAACATCAGATTTCCCACTGATGTTAATCGGGTCTTGATTCGCTTGACGCTGCTG”, the binding signal in the assay with GST-Ap-NF-kB RHD is 1.83 z-score; in assay [1] it was 3.74 z-score; with GST-Co-NF-kB it was 3.15 z-score; in the assay with GST-Dm-Relish, 2.02 z-score; in the assay with GST-Aq-NF-kB, 2.32 z-score.
The corresponding values for “CCGATTAACATCACCCCTCCCCCTGATGTTAATCGGGTCTTGATTCGCTTGACGCTGCTG” are 4.84 z-score, 3.91 z-score, 4.73 z-score, 3.78 z-score and 4.12 z-score.
